# Data taken from PubChem BioAssay (NCI).
# About 83,000 compounds went through this panel and 20% of them were active in at least one assay; those are over-represented in the sample as a whole.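 Treatment: one concentration, 48 hours, 96-well format. Scoring: percent growth, with anything below 10 considered active.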 Activity calls are given as the source filed them.
# Tested on: HL-60(TB) leukemia
# Test: NCI-60 one-dose screen, 48 h (100 = growth as untreated, 0 = no growth, -100 = all killed)
# Conditions: 10 µM unless noted
row,SMILES,growth
1,CN1CCN(c2nc(NCCCNc3ccnc4cc(Cl)ccc34)c3ccccc3n2)CC1,15% (inactive)
2,CCN(CCNc1ccc(C)c2sc3cc(Cl)ccc3c(=O)c12)CC(C)O (stereo not given),9.78% (active)
3,O=C1C(Cl)=C(Nc2ccccc2)C(=O)C(Cl)=C1Nc1ccccc1,122% (inactive)
4,Oc1ccccc1-c1nnc(COc2ccc(Cl)cc2Cl)o1,3.89% (active)
5,N#Cc1c(-c2ccc(Br)cc2)nc2c(N=Nc3ccc(S(N)(=O)=O)cc3)c(N)nn2c1N,38.1% (inactive)
6,C/C(=N\N=C1/SCC(=O)N1c1ccccc1)c1ccco1,99% (inactive)
7,CN(C)CCC(CCN(C)C)(C(=O)O)c1ccccc1,101% (inactive)
8,COc1cccc(-c2nc3sccn3c2-c2ccnc(NCCNS(=O)(=O)c3ccccc3)c2)c1,-18.1% (active)
9,O=C1C(Cl)C(c2ccccc2Cl)N1n1cnnc1 (stereo not given),109% (inactive)
10,CCN(CC)CCn1c2ccc(OC)cc2c2sc3cc(O)ccc3c(=O)c21,31% (inactive)
11,COc1ccc(/C=C2\CS(=O)(=O)C/C(=C\c3ccc(OC)cc3)C2=O)cc1,-29.8% (active)
12,COc1ccc(-c2nn(-c3cccc(Cl)c3)cc2-c2cc(-c3ccc(Br)cc3)[nH]c(=O)c2C#N)cc1,101% (inactive)
13,CCCCN1CCN(c2ccc3nc(-c4ccc5nc(-c6ccc(C(F)(F)F)cc6)[nH]c5c4)[nH]c3c2)CC1,-58.7% (active)
14,Cc1ccc(S(=O)(=O)NCCNc2cc(-c3cn(C(C)(C)C)nc3-c3cccc(O)c3)ccn2)cc1,65.8% (inactive)
15,COc1ccc(N=C(c2ccccc2)C2C(=O)c3ccccc3C2=O)cc1,61.3% (inactive)
16,CN(C)CCCCC(C(=O)CBr)(c1ccccc1)c1ccccc1,-36.1% (active)
17,NCCCOc1cc(Cl)ccc1NC(=O)c1cc2ccccc2cc1OCCCN,-73% (active)
18,COc1cc(OC)c(NC(=O)c2cc3ccccc3cc2O)cc1Cl,22% (inactive)
19,COc1cc(/C=C2\COc3ccc(-c4ccccc4)cc3C2=O)cc(OC)c1,42.9% (inactive)
20,Cc1cc(O)c(C(C)C)cc1Cl,101% (inactive)

row,SMILES,growth
1,Cc1ccc(-c2cc(-c3ccc(C)cc3)nc(N3CCN(CCNc4ccnc5cc(Cl)ccc45)CC3)n2)cc1,0.0538% (active)
2,COc1cc2oc(-c3cccc(C(=O)Nc4ccc(C#N)cc4)c3)cc(=O)c2c(O)c1OC,136% (inactive)
3,Cc1cc(C)c2nc(C)c(C)[n+]([O-])c2c1,85.7% (inactive)
4,Nc1cccc2c1C(=O)c1cccc(NC(=O)c3ccccc3)c1C2=O,1.36% (active)
5,Cn1c2c(cc(S(=O)(=O)c3ccccc3)c1=O)CCc1c-2cnn1-c1cccc(Cl)c1,107% (inactive)
6,CC1=C[C@H]2c3c(c(O)c(O)c4oc5cc(O)ccc5c(=O)c34)[C@H](c3cc(O)c(O)c4oc5cc(O)ccc5c(=O)c34)[C@H]2C(C)(C)C1,17.8% (inactive)
7,O=[N+]([O-])c1ccc2c(c1)Cc1ccccc1-2,87% (inactive)
8,CO[C@H]1C[C@@H]2CC[C@@H](C)[C@@](O)(O2)C(=O)C(=O)N2CCCC[C@H]2C(=O)O[C@H]([C@H](C)C[C@@H]2CC[C@@H](O)[C@H](OC)C2)CC(=O)[C@H](C)/C=C(\C)[C@@H](O)[C@@H](OC)C(=O)[C@H](C)C[C@H](C)\C=C/C=C/C=C/1C,16.5% (inactive)
9,Cn1c(=O)c(F)c(Nc2ccc(I)cc2F)c2c(=O)n(C[C@@H](O)CO)cnc21,15.8% (inactive)
10,O=c1[nH]c(=O)[nH]c(=S)[nH]1,102% (inactive)
11,Fc1ccc(-c2cnc3nonc3n2)c(F)c1,7.84% (active)
12,O=P(O)(c1ccccc1)c1ccccc1I,117% (inactive)
13,COCc1cnccc1NC1CCCCCC1,86.2% (inactive)
14,CC(=O)c1cc(C(=O)c2ccc3c(c2)Sc2ccccc2N3)c2cc(C)ccn12,2.96% (active)
15,Nc1c(C(=O)Nc2cccc3ncccc23)sc2nc3c(cc12)CN(Cc1ccccc1)CC3,48.6% (inactive)
16,CC(C)(C)[Si](C)(C)OC1[C@@H](O[Si](C)(C)C(C)(C)C)[C@@H](CNC(=O)NC(=O)NC(=O)CI)O[C@H]1n1cnc2c(NC(=O)Nc3ccccc3)ncnc21 (stereo not given in full),-67.1% (active)
17,O=C(Nc1ccccc1)Nc1ccc(C(=O)/C=C/c2ccc(N3CCCC3)cc2)cc1,35.2% (inactive)
18,Cc1cc(-c2nnc(/C=C/c3ccc4c(c3)OCO4)o2)n[nH]1,10.6% (inactive)
19,O=C(COc1ccc(/C=C2\CSc3ccccc3C2=O)cc1)Nc1nccs1,-22.4% (active)
20,COc1ccc2c(=O)c(OC)c(-c3cc(OC)c(OC)c(OC)c3)oc2c1,85.1% (inactive)
